Assay results: paper PMC4336329 (PLoS ONE, 2015)
Hit rate of the full screen: of about 310,000 compounds, about 14,000 (4.5%) showed an effect of 50% or more. The effect is printed as a negative number. The entries come from a sample that favours strong results as a whole.

target: human ether-à-go-go-related gene (hERG) potassium channel (human, UniProt Q12809); assay: primary screen, population patch clamp on CHO cells stably expressing hERG; higher = less effect of the substance
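Further: peak tail current of the secondary pulse compared with the same well before compound.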

human ether-à-go-go-related gene (hERG) potassium channel, sequence (Q12809 whole entry, looked up): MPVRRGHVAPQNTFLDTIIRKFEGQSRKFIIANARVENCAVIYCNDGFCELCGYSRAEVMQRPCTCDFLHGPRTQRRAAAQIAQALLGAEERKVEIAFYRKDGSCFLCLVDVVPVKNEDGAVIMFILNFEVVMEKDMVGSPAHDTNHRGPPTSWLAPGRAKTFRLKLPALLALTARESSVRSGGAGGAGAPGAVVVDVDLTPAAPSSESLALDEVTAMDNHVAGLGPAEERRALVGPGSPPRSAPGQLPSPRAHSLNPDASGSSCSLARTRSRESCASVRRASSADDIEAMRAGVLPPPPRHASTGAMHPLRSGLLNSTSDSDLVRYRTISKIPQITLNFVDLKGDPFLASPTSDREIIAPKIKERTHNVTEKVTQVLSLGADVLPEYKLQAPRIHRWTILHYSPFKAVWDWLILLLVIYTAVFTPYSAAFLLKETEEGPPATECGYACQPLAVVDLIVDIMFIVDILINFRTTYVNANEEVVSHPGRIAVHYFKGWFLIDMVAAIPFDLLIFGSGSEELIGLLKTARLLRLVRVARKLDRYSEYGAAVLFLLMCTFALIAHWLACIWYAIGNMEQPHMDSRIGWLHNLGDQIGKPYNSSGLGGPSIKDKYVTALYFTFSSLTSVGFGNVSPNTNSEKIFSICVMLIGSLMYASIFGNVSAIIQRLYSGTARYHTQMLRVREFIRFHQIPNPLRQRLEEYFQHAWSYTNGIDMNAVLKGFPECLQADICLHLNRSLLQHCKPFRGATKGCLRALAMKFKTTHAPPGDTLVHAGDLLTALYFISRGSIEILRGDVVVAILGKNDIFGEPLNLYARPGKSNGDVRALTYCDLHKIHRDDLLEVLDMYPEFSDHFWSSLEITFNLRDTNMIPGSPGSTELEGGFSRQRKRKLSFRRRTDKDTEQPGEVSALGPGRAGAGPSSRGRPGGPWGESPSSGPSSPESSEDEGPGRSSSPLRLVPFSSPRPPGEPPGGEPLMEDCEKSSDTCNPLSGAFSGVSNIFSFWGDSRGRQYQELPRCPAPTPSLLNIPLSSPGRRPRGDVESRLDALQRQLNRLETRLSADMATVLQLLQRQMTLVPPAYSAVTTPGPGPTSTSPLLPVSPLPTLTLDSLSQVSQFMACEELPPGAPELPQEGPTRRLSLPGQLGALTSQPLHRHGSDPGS

Compound | hERG current change (%, negative = inhibition) at 10uM [%]
Cc1ccc2nc(N3CCN(C(=O)c4ccc(F)cc4)CC3)c(C#N)cc2c1 | -73.6
CC(=O)Nc1ccc(NC(=O)c2ccc(N(C)S(=O)(=O)c3ccc(C)cc3)cc2)cc1 | 6.8
CCc1ccc2[nH]c(=O)c(CN(Cc3ccccc3OC)C(=O)Nc3ccccc3OC)cc2c1 | 3.47
Cc1sc2ncnc(NCc3cccs3)c2c1C | -61.7
CCOC(=O)c1cccc(NC(=O)c2c(O)[nH]c(=O)[nH]c2=O)c1 | -2.88
CC(C)c1c(O)nc(SCc2ccccc2)[nH]c1=O | 11.5
Cc1ccc(C(=O)NC(C)c2ccc(-n3ccnc3)cc2)o1 (centres unmarked) | -37.4
CCOCCCNC(=O)c1cc2c(-c3ccc(Cl)cc3)nn(C)c2s1 | 9.31
Br.N=C1c2ccccc2CN1NC(=O)COc1ccc(Cl)cc1 | -50.4
Cc1ccc(-c2nc(C3CCCN(S(=O)(=O)c4ccc(C(F)(F)F)cc4)C3)no2)cc1 (centres unmarked) | 15
COc1ccc(CCN2CC(C(=O)NCCc3ccc(F)cc3)CCC2=O)cc1 (centres unmarked) | -22
CCC(=O)c1ccc(OCC(O)CN2CCN(c3ccc(F)cc3)CC2)cc1 (centres unmarked) | -26.8
CCN(Cc1ccccc1)Cc1c(C)[nH]c2c(C)c(C)ccc2c1=O | -40.6
COC(=O)c1ccc(C2c3c(oc4ccc(Cl)cc4c3=O)C(=O)N2CCN2CCOCC2)cc1 (centres unmarked) | -35.2
CCOc1ccc(CC(=O)NCC2(N3CCCCC3)CCCCC2)cc1 | -17
COc1ccc(C)cc1N(CC(=O)N1CCCCCC1)S(C)(=O)=O | 12.2
CN(C)c1ccc(CN2CC=C(c3ccc(F)cc3)CC2)cc1 | -69.9
OCC[C@@H]1C[C@H](O)[C@@H](O)[C@]2(CCCCO2)O1 | 21.2
CN(C)S(=O)(=O)c1cccc(NC(=O)COC(=O)c2cn(-c3ccccc3)nc2-c2ccccc2)c1 | 12.3
CCn1c(=O)c(C(=O)CN2c3ccccc3CC2C)c(N)n(Cc2ccccc2)c1=O (centres unmarked) | 3.42
Cc1cccc(NC(=O)c2cnn(-c3ccc(F)cc3)c2C2CCNCC2)c1C.Cl | -9.71
C=CCn1nnnc1SCC(=O)Nc1cccc(C(F)(F)F)c1 | 9.66
NS(=O)(=O)c1cccc(NC(=O)CSc2nnc(C3CC3)n2C2CC2)c1 | 8.95
CCN(CC)CCn1c(=S)[nH]c2ccccc2c1=O | -25.6
CCOC(=O)C1=C(O)CSC1=Nc1ccc(C)cc1 | -4.86
Cc1nc2ccccc2c2oc(C(=O)N3CCC(C)CC3)cc12 | -30.5
O=C(C1CCCN(S(=O)(=O)c2ccc(F)cc2)C1)N1CCCC1 (centres unmarked) | 5.78

Compound | hERG current change (%, negative = inhibition) at 10uM [%]
Cc1cc(C(=O)COC(=O)C2CCN(C(=O)c3ccc(Cl)cc3)CC2)c(C)n1CC1CCCO1 (centres unmarked) | -15.2
CCOC(=O)c1ccc(NC(=O)c2nc[nH]c2C(=O)N2CCN(c3ccccc3)CC2)cc1 | 3.29
c1ccc2c(c1)Sc1ccccc1-n1cnnc1-2 | -20.3
Cc1ccc(SCCNC(=O)c2ccccc2)cc1 | -0.806
O=C(CN1N=C(c2ccccc2)CCC1=O)NCCN1CCc2ccccc2C1 | -15.7
COc1cccc(OCc2cc(C(=O)N3CCN(c4ccccc4O)CC3)no2)c1 | 4.71
Cc1cc(Nc2ccc3c(c2)OCCO3)c2cccc(C)c2n1.Cl | -40.7
Cc1ccccc1NC(=O)CN1C(=O)NC(C)(CCc2ccccc2)C1=O (centres unmarked) | 22.2
COC(=O)c1[nH]c2ccccc2c1NC(=O)CN1CCN(c2cccc(Cl)c2)CC1 | 6.84
COc1cc(/C=C2\C(=N)N3N=C(C)SC3=NC2=O)cc(OC)c1OCCOc1ccccc1C | 30.7
CCOC(=O)CC(=O)Nc1ccsc1C(N)=O | 15.9
Cn1c(=O)n(Cc2ccccc2Br)c2ccccc21 | -10.3
O=C(N1CCOCCOc2ccccc2OCCOCC1)C(F)(F)F | 6.2
COc1ccc(S(=O)(=O)NCc2ccccn2)cc1Br | 12.5
Cc1ccccc1C(=O)N1N=C(c2cccc(NS(C)(=O)=O)c2)CC1c1cccs1 (centres unmarked) | -6.36
O=C(O)Cn1c2ccccc2c2ccccc21 | 30.5
O=C(O)c1nn2c(C(F)(F)F)cc(-c3cccs3)nc2c1Cl | 1.4
Cc1cc(=O)c(C(=O)O)nn1-c1cccc(C(F)(F)F)c1 | -74.6
COc1ccc(N/C=C/C(=O)c2ccc(Cl)cc2)cc1 | -13.7
CCOC(=O)N1CCC(NC(=O)C2CCCN(Cc3nc(-c4cccc(C)c4)oc3C)C2)CC1 (centres unmarked) | -63.6
COc1ccc(S(=O)(=O)N(C)CC(=O)NCc2ccc3c(c2)OCO3)cc1 | -8.31
COc1ccc(CCN(C)CCC(=O)Nc2cc(C)ccc2C)cc1OC | -55.6
CCOC(=O)C1(CCc2ccccc2)CCN(Cc2ccn[nH]2)CC1 | -72.5
CC(C)(C)N1CC(OC(N)=O)C1 | 21
CSCC[C@H](NC(=O)OC(C)(C)C)c1nnc(SCc2cccc(F)c2)o1 | -30.3
CCN1CCN(CCCNC(=O)c2ccc3c(c2)NC(=O)/C(=C\c2cccc(C)c2)S3)CC1 | -38.6
